The source of these data is PubChem BioAssay (EPA / NIEHS).

Structures are written as SMILES. Calls of active or inactive are those of the source. How the source made its calls: active means hit-call score of the fitted dose curve at least 0.9, where 1 is the maximum; inactive means score below 0.9.

What all share (details): mRNA level, 48 h; actives raise or lower the signal
Read-out in assay [1]: Interleukin 6 Receptor (IL6R), IL6R (gene 3570)
Description: LTEA_HepaRG_IL6R: Life Technologies and Expression Analysis (LTEA) Assay for Interleukin 6 Receptor (IL6R) using HepaRG (AID 2283510).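 On AC50: TaqMan qRT-PCR signal normalized to ACTB GAPDH and POLR2A housekeeping genes.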 A digest of the protocol: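 Differentiated human HepaRG cells, plated 48 h then switched to serum-free induction medium, were dosed in duplicate for 48 h at eight half-log concentrations up to 100 uM in 0.5% DMSO. IL6R mRNA quantified by qRT-PCR, normalized to ACTB/GAPDH/POLR2A; bidirectional fit versus DMSO.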

Read-out in assay [2]: Potassium channel subfamily K member 1 (KCNK1), KCNK1 (gene 3775)
Description: LTEA_HepaRG_KCNK1: Life Technologies and Expression Analysis (LTEA) Assay for Potassium channel subfamily K member 1 (KCNK1) using HepaRG (AID 2283511). The gist of the method: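 Differentiated human HepaRG cells in serum-free induction medium were exposed in duplicate for 48 h to 8 half-log concentrations up to 100 uM in 0.5% DMSO. KCNK1 mRNA was measured by TaqMan qRT-PCR, normalized to ACTB, GAPDH and POLR2A, and fitted bidirectionally versus DMSO.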

Read-out in assay [3]: Keratin 19 (KRT19), KRT19 (gene 3880)
Nature of the assay: LTEA_HepaRG_KRT19: Life Technologies and Expression Analysis (LTEA) Assay for Keratin 19 (KRT19) using HepaRG (AID 2283512). The gist of the method:
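Gene-expression endpoint in the human liver line HepaRG after 48 h exposure to up to 100 uM test chemical with 0.5% DMSO vehicle; KRT19 mRNA by qRT-PCR, analyzed bidirectionally versus DMSO.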

Read-out in assay [4]: JUN Transcription Factor, JUN (gene 3725)
Nature of the assay: LTEA_HepaRG_JUN: Life Technologies and Expression Analysis (LTEA) Assay for JUN Transcription Factor using HepaRG (AID 2283513). The gist of the method: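 Differentiated HepaRG cells were exposed to chemicals for 48 h in serum-free induction medium, 8 concentrations from 100 uM in half-log steps, 0.5% DMSO vehicle, in duplicate. JUN mRNA was quantified by TaqMan qRT-PCR, normalized to ACTB, GAPDH, POLR2A.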

Read-out in assay [5]: Lipase C (LIPC), LIPC (gene 3990)
Nature of the assay: LTEA_HepaRG_LIPC: Life Technologies and Expression Analysis (LTEA) Assay for Lipase C (LIPC) using HepaRG (AID 2283514). A digest of the protocol: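 Differentiated human HepaRG cells in serum-free induction medium were exposed in duplicate for 48 h to eight concentrations (top 100 uM, half-log steps, 0.5% DMSO). LIPC mRNA was quantified by TaqMan qRT-PCR, normalized to ACTB, GAPDH and POLR2A, with bidirectional fitting versus DMSO.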

Read-out in assay [6]: Lipoprotein lipase (LPL), LPL (gene 4023)
Nature of the assay: LTEA_HepaRG_LPL: Life Technologies and Expression Analysis (LTEA) Assay for Lipoprotein lipase (LPL) using HepaRG (AID 2283515). A digest of the protocol:
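Differentiated human HepaRG cells in serum-free induction medium were exposed in duplicate for 48 h to eight half-log concentrations (top 100 uM) in 0.5% DMSO. LPL mRNA was quantified by TaqMan qRT-PCR, normalized to ACTB, GAPDH and POLR2A.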

Read-out in assay [7]: MicroRNA 122 (MIR122), gene 406906
Description: LTEA_HepaRG_MIR122: Life Technologies and Expression Analysis (LTEA) Assay for MicroRNA 122 (MIR122) using HepaRG (AID 2283516). Further: the transcript read is the microRNA miR-122. The gist of the method: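 Differentiated human HepaRG cells were exposed 48 h in serum-free induction medium to eight half-log concentrations (top 100 uM, 0.5% DMSO). Transcript level was measured by TaqMan qRT-PCR, normalized to ACTB, GAPDH and POLR2A, and fitted bidirectionally versus DMSO.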

Read-out in assay [8]: matrix metalloproteinase-10 (MMP10), MMP10 (gene 4319)
Nature of the assay: LTEA_HepaRG_MMP10: Life Technologies and Expression Analysis (LTEA) Assay for matrix metalloproteinase-10 (MMP10) using HepaRG (AID 2283517). The gist of the method:
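HepaRG, collagen I, ~100,000 cells/well; serum-free induction medium; 48 h exposure, duplicate, 8-pt half-log to 100 uM, 0.5% DMSO. Readout: TaqMan qRT-PCR, normalized to ACTB/GAPDH/POLR2A; bidirectional fit vs DMSO.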

Read-out in assay [9]: matrix metalloproteinase-3 (MMP3), MMP3 (gene 4314)
Nature of the assay: LTEA_HepaRG_MMP3: Life Technologies and Expression Analysis (LTEA) Assay for matrix metalloproteinase-3 (MMP3) using HepaRG (AID 2283519). A digest of the protocol:
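Differentiated human HepaRG cells, plated 48 h on collagen I, were exposed in duplicate for 48 h in serum-free induction medium to eight half-log concentrations up to 100 uM in 0.5% DMSO. MMP3 mRNA was quantified by TaqMan qRT-PCR, normalised to ACTB, GAPDH and POLR2A.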

Read-out in a further assay: MYC, MYC (gene 4609)
Description: LTEA_HepaRG_MYC: Life Technologies and Expression Analysis (LTEA) Assay for MYC using HepaRG (AID 2283518). The gist of the method:
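Cells are thawed, plated and cultured 48 h, then treated for 48 h with test chemicals (eight half-log concentrations from 100 uM, 0.5% DMSO vehicle). RNA is isolated and MYC expression quantified by qRT-PCR against three housekeeping genes.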

As to `C#CC(O)C(CC)CCCC` (stereo not drawn), the compound was classed as inactive in assay [1], in assay [2], in assay [3], in assay [4], in [5] and in [6]. The result in assay [7], in assay [8] and in assay [9] was inactive.

On to `C=CCCCCCCCCCCCC`, for which the call in assay [1], in [2], in assay [3], in assay [4], in assay [5] and in assay [6] was inactive. Moreover, the result in [7], in assay [8] and in assay [9] was inactive.

With `O=C(NS(=O)(=O)/C=C/c1cccs1)c1ccc(F)cc1Br`, the call in [1], in assay [2], in assay [3], in assay [4], in assay [5] and in [6] was inactive. Also, the call in [7], in [8] and in assay [9] was inactive.

For the compound `Cc1occc(=O)c1O`, the compound was called inactive in [1], in assay [2], in [3], in assay [4], in assay [5] and in [6]. In addition, the call in assay [7] and in assay [9] was inactive.

`Cc1cc(Cc2ccc(N)c(C)c2)ccc1N`: the compound was called inactive in assay [1], in assay [2], in assay [3], in assay [4], in [5] and in [6]. Moreover, the compound was classed as inactive in [7], in assay [8] and in [9].

For `CCCCc1nc2cccnc2n1Cc1ccc(-c2ccccc2-c2nnn[nH]2)cc1`, the compound was called inactive in assay [1], in [2], in assay [4], in assay [5], in [6] and in [7]. Also, the outcome was “inactive” in assay [8] and “inactive” in the assay with MYC, MYC (gene 4609). In addition, the AC50 – broadly, the concentration giving half of the maximal activity seen – in assay [9] is 50 µM (active).

As for `NC1CCCCC1`, the outcome in [1], in assay [2], in [3], in [4], in [5] and in [6] was inactive. Further, the outcome in [7], in [8] and in assay [9] was inactive.

For the compound `O=C(O)c1[nH]n(-c2ccc(S(=O)(=O)O)cc2)c(=O)c1N=Nc1ccc(S(=O)(=O)O)cc1`, the result in assay [1], in [2], in [3], in assay [4], in [5] and in [6] was inactive. Besides, the compound was classed as inactive in [7], in [8] and in assay [9].

As for `CC(C)OC(=O)C(C)(C)Oc1ccc(C(=O)c2ccc(Cl)cc2)cc1`, the call in assay [1], in assay [2], in assay [3], in assay [5], in [6] and in [7] was inactive. In [8], the call was inactive. The AC50 in assay [9] is 0.0439 µM (active).

In the case of `CC(N)=O`, the compound was called inactive in assay [1], in [2], in [3], in assay [4], in assay [5] and in [6]. In addition, the compound was classed as inactive in [7], in assay [8] and in assay [9].

Consider `CCN(CC)CCOc1ccc(C(=C(Cl)c2ccccc2)c2ccccc2)cc1`, for which the result in [1], in assay [2], in assay [3] and in assay [9] was inactive. Also, the AC50 is 66.2 µM (active) in [4]; 24.1 µM (active) in [5]; 17.8 µM (active) in assay [6]; 78.8 µM (active) in assay [7]; 28.8 µM (active) in assay [8].

For the compound `CCc1cc(C2=C(C(=O)O)N(c3ccccc3C(F)(F)F)S(=O)(=O)c3ccccc32)cc2c1OCO2`, the result in assay [1], in assay [4], in assay [7] and in assay [8] was inactive. Besides, the AC50 in [2] was 73.3 µM (active); in [3] it was 9.92 µM (active); in [5], 80.1 µM (active); in assay [6], 74.3 µM (active); in assay [9] it was 50 µM (active).

On to `CC(=O)OC1CC(C)OC(C)O1` (stereo not drawn), for which the result in [1], in assay [2], in assay [3], in [4], in [5] and in [6] was inactive. For the same compound, the compound was classed as inactive in [7], in assay [8] and in assay [9].

On to `Cc1cc(SC2=C(O)C[C@@](CCc3ccc(N)cc3)(C(C)C)OC2=O)c(C(C)(C)C)cc1CO`, for which the compound was classed as inactive in [1], in assay [2], in assay [3], in assay [4], in assay [5] and in assay [6]. In addition, the result in [7], in assay [8] and in assay [9] was inactive.

`Nc1nc(=S)c2[nH]cnc2[nH]1`: the AC50 was 8.69 µM (active) in assay [1]; 7.57 µM (active) in assay [4]; 5.83 µM (active) in [5]; 19.1 µM (active) in assay [6]; 11.9 µM (active) in assay [7]. In addition, the call in [3], in assay [8] and in assay [9] was inactive.

As for `CC(=O)O[C@]1(C(C)=O)CC[C@H]2[C@@H]3C=C(Cl)C4=CC(=O)[C@@H]5C[C@@H]5[C@]4(C)[C@H]3CC[C@@]21C`, the compound was called inactive in assay [1], in [2], in [4], in assay [5], in assay [8] and in assay [9]. Moreover, the AC50 in [3] was 17.9 µM (active); in assay [6], 13.3 µM (active); with MYC, MYC (gene 4609), 9.92 µM (active).

Consider `CC(=O)OCC(COC(C)=O)OC(C)=O`, for which the compound was called inactive in [1], in [2], in [3], in assay [4], in assay [5] and in assay [6]. The outcome in assay [7], in assay [8] and in assay [9] was inactive.

As for `CC1=C(C)S(=O)(=O)CCS1(=O)=O`, the compound was called inactive in assay [1], in [2], in [8] and in [9]. The AC50 is 76.6 µM (active) in assay [3]; 74.6 µM (active) in assay [4]; 85.8 µM (active) in assay [5]; 75.3 µM (active) in assay [6]; 75.2 µM (active) in [7].

As to `CC(COCC(C)OC(=O)c1ccccc1)OC(=O)c1ccccc1` (stereo not drawn), the compound was classed as inactive in assay [1], in [2], in assay [3], in assay [4], in assay [5] and in assay [6]. Besides, the compound was called inactive in assay [7], in [8] and in assay [9].

Turning to `Nc1nc(Cl)nc2c1ncn2[C@H]1C[C@H](O)[C@@H](CO)O1`, the concentration at half-maximal activity (AC50) in assay [1] is 0.603 µM (active); in [2] it was 1.36 µM (active); in [5] it was 1.03 µM (active); in assay [6], 1.03 µM (active); in [7] it was 1.55 µM (active); in [8] it was 1.72 µM (active). Further, the half-maximal activity concentration (AC50) in assay [9] is 3.75 µM (active). In addition, the outcome in [3] is “inactive”; in the assay with MYC, MYC (gene 4609), “inactive”.

Regarding `CC(=O)O`, the compound was called inactive in assay [1], in assay [2], in assay [3], in [4], in assay [5] and in [6]. Also, the result in [7], in assay [8] and in [9] was inactive.

For `CO[C@@H]1COCC[C@@H]1N[C@@H]1CC[C@@](C(=O)N2CCc3ncc(C(F)(F)F)cc3C2)(C(C)C)C1`, the compound was called inactive in assay [1], in assay [2], in [3], in assay [4], in [5] and in assay [6]. The compound was classed as inactive in assay [7], in assay [8] and in assay [9].

Take `Cc1cn([C@H]2C=C[C@@H](CO)O2)c(=O)[nH]c1=O`: the result in assay [1], in [2], in assay [3], in assay [4], in [5] and in assay [6] was inactive. Besides, the result in assay [7], in assay [8] and in assay [9] was inactive.

As to `O=C1CCCCC1`, the call in assay [1], in [2], in [3], in assay [4], in assay [5] and in assay [6] was inactive. Further, the compound was called inactive in assay [7], in assay [8] and in assay [9].
